Screening data from PubChem.
LYPLA1 inh: counter-screen for PME1 inhibitors: inhibitors of human LYPLA1; recombinant LYPLA1, FP-Rh probe fluorescence polarization; 320,000 tested, 0.16% active; O75608; AID 2174; inhibition, % at 5.9 µM;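 active = inhibition above the mean of all tested compounds plus 3 SD, set per campaign, cut at about 14% in these data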;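 note: inhibitors block serine hydrolase probe labeling of LYPLA1 so polarization falls; 0% = enzyme with DMSO and 100% = wells lacking LYPLA1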
Target sequence (O75608 whole entry, looked up): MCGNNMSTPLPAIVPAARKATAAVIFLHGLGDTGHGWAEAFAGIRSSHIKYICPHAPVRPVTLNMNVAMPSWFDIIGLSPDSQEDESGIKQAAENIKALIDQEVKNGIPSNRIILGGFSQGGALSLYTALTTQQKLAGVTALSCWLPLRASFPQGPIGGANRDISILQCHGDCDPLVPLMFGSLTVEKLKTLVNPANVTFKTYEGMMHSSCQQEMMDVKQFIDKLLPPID
PAD4 FP inh: inhibitors of human PAD4 | Q9UM07 | recombinant PAD4, RCA probe fluorescence polarization | inhibition, % at 6.36 µM | 330,000 tested, 0.41% active | AID 485272;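 active = percent inhibition above a cutoff equal to the mean of all tested compounds plus 3 SD, cut at about 15% in these data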;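 note: 0% = PAD4 with RCA probe and DMSO and 100% = probe without PAD4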
PME-1 primary: PME-1 (human) inhibition; Q9Y570; recombinant PME-1, FP-Rh probe fluorescence polarization; inhibition, % at 5.9 µM; 320,000 tested, 0.53% active; AID 2130;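 active = inhibition above the campaign mean of all compounds plus 3 SD, cut at about 26% in these data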;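 note: competitive labeling of PME-1 active site by serine hydrolase directed probe; 0% = PME-1 with DMSO and 100% = wells lacking PME-1 enzyme; inhibitors block probe labeling so polarization falls and inhibition rises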
GSTO1 counter: counter-screen for RBBP9 inhibitors: inhibitors of human GSTO1. P78417. recombinant GSTO1, activity-based probe fluorescence polarization. inhibition, % at 5.96 µM. 300,000 tested, 1.1% active;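 active = inhibition above the campaign mean inhibition plus 3 SD, cut at about 35% in these data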;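 note: 0% = GSTO1-1 with DMSO and 100% = wells lacking GSTO1-1 enzyme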
Target sequence (P78417 whole entry, looked up): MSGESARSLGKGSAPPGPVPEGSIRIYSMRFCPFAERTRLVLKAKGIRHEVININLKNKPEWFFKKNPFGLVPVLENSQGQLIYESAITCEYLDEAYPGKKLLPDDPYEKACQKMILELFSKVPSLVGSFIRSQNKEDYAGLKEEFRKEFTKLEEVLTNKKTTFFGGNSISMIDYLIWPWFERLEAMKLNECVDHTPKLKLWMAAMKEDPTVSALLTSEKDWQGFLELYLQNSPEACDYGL
Fam108B inh: blocks mouse Fam108B hydrolase in RBBP9 counter-screen | recombinant Fam108B, FP-Rh probe fluorescence polarization | inhibition, % at 9.51 µM | 300,000 tested, 0.33% active;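 active = inhibition above the screen mean inhibition plus 3 SD, computed separately per campaign, cut at about 18% in these data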;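 note: inhibitors lower polarization as less probe binds the enzyme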
LYPLA2 counter: LYPLA2 (human) inhibition in PME1 counter-screen. O95372. recombinant LYPLA2, FP-Rh probe fluorescence polarization. inhibition, % at 5.9 µM. 320,000 tested, 0.38% active;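 active = inhibition above the screen-wide mean plus 3 SD, limit set per campaign, cut at about 26% in these data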;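 note: 0% = LYPLA2 with DMSO and 100% = wells lacking LYPLA2 enzyme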
GSTO1 inh conf: GSTO1 (human) inhibition, confirmation. shares compounds with GSTO1 counter. recombinant GSTO1, probe fluorescence polarization. inhibition, % at 5.96 µM. 2,400 tested, 54% active. AID 2176;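 active = inhibition above the primary screen's cutoff, its mean inhibition plus 3 SD, cut at about 35% in these data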;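 note: loss of polarization as inhibitors block binding of rhodamine sulfonate ester activity probe; 0% = GSTO1 with DMSO and 100% = wells lacking GSTO1 enzyme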
Numbers without * were called inactive; / = no result given. The list is not random: actives were taken first. Their share in the collection is about 1.8%.

SMILES	LYPLA1 inh	PAD4 FP inh	PME-1 primary	GSTO1 counter	Fam108B inh	LYPLA2 counter	GSTO1 inh conf
COc1cccc(NC(=O)CSc2nnc(-c3ccco3)c(-c3ccco3)n2)c1	-8.1	3.8	-6.7	50.2*	8.5	-10.3	15.6
COc1ccc(C2=CC3=C(Br)C(=O)C(C)(OC(=O)C4CCCC4)C(=O)C3=CO2)cc1 (stereo unspecified)	-5.1	-9.7	5.5	38.7*	7.2	0.2	24.9
NN1C(=O)/C(=C\c2ccco2)SC1=S	0.5	6.4	0.2	42.5*	5.2	9.9	15.9
Cc1nn(-c2ccccc2)c2c1C(c1ccco1)C(C#N)=C(N)O2 (stereo unspecified)	0.1	-7.5	0.1	40.6*	-3.9	-0.8	9.9
O=C(O)C1=NN(c2ccccc2)C(=O)C1	0.7	-1.2	-1.3	48.2*	6.7	6.1	11.0
Cc1c(Cl)cccc1N/C(=N/S(=O)(=O)c1cccs1)c1ccccc1	-1.1	-2.3	-0.5	5.9	-4.1	0.7	/
CC(OC(=O)CN1C(=O)NC2(CCCC2)C1=O)c1ccc(F)cc1 (stereo unspecified)	0.4	0.7	-6.1	/	/	5.8	/
CCCn1c2ccccc2c2cnn(CC(=O)NCCCN3CCN(c4ccccc4)CC3)c(=O)c21	-0.7	-0.1	-0.3	-1.4	2.1	8.6	/
COc1cc2c(ccc3cc(OC)c(OC)c(O)c32)cc1O	0.6	-2.1	2.0	55.0*	5.3	8.7	45.4*
CN(C)c1ccc(O)c2c1CC1CC3[C@@H](N(C)C)C(=O)C(C(N)=O)=C(O)[C@]3(O)C(=O)C1=C2O (stereo partly specified)	3.0	3.0	-6.3	40.3*	14.6	5.2	33.7
CC(C)C(NC(=O)c1ccccc1F)C(=O)NCCCn1ccnc1 (stereo unspecified)	/	-3.2	/	/	/	/	/
O=C(CCl)Nc1cc(S(=O)(=O)N2CCCCCC2)ccc1Cl	1.8	4.9	12.3	95.9*	5.1	5.1	95.9*
COC(=O)c1ccccc1S(=O)(=O)N1CCC(C(=O)NCCC2=CCCCC2)CC1	2.5	0.0	2.7	/	/	6.0	/
NC(CO)C(=O)NNCc1ccc(O)c(O)c1O (stereo unspecified)	-18.2	-11.3	-17.3	88.4*	6.4	-30.9	71.6*
Oc1ccc(C2CNCc3sccc32)cc1O (stereo unspecified)	-3.7	4.4	0.1	48.5*	0.7	-1.3	7.1
N#CC(=C=[N-])c1nc2ccccc2nc1-[n+]1cccc(NC(=O)c2cccs2)c1	4.2	-12.3	9.7	54.4*	7.8	1.6	18.6
CCOC(=O)C1CCCN(C(=O)c2ccc(C(=O)c3ccccc3)cc2)C1 (stereo unspecified)	0.6	1.5	-3.6	/	/	2.4	/
CC1=CC(C)(C)Nc2ccc(OC(=O)CN3C(=O)CCC3=O)cc21	2.4	-4.8	1.2	62.2*	3.1	1.5	8.8
O=S(=O)(c1ccc2ccccc2c1)N1CCOCC1	-0.1	-1.5	2.7	-1.2	0.3	3.9	/
COc1cc(CNc2ccc(O)cc2)cc(Br)c1OCc1ccccc1	2.9	9.6	16.2	52.6*	12.9	10.9	0.6
COC(=O)c1ccccc1NC(=O)COC(=O)CSc1nnc(N)s1	-3.1	-4.9	-1.1	45.0*	-2.8	-2.4	32.3
CC(=O)Nc1ccc(S(=O)(=O)N(C)CC(=O)OCC(=O)c2ccc3c(c2)NC(=O)CO3)cc1	3.8	-1.6	-0.9	/	/	18.1	/
N#CC(=C=[N-])c1nc2ccccc2nc1-[n+]1cccc(NC(=O)c2ccc(F)cc2)c1	4.0	-0.8	2.1	58.9*	0.5	3.4	21.7
COc1ccc(CCNC(=O)c2ccc3nc(-c4ccco4)c(-c4ccco4)nc3c2)cc1OC	-9.3	-13.2	16.0	38.9*	8.7	6.3	14.2
COc1ccccc1N(O)C1CC(=O)N(c2ccc(Br)cc2)C1=O (stereo unspecified)	1.7	-6.9	10.6	51.0*	14.7	1.4	11.6
SMILES	LYPLA1 inh	PAD4 FP inh	PME-1 primary	GSTO1 counter	Fam108B inh	LYPLA2 counter	GSTO1 inh conf
CC(=O)Oc1cccc2c1C(=O)c1c(OC(C)=O)cc(C(=O)O)cc1C2=O	0.6	10.6	9.3	56.3*	3.0	0.6	33.0
COc1ccc(N2CCN(c3ccc(NC(=O)/C=C\C(=O)O)cc3)CC2)cc1	1.3	30.3*	2.4	74.0*	5.0	6.5	3.5
COc1ccccc1CCNC(=O)C(=O)NCC1OCCN1S(=O)(=O)c1ccc(OC)c(OC)c1 (stereo unspecified)	5.3	-2.2	-1.8	4.0	1.9	5.5	/
COc1ccc(-c2sc3ccccc3c2/C=C/c2ccncc2)cc1	/	-0.7	/	/	/	/	/
O=C1c2ccccc2C(=O)C12OC(c1ccccc1)C1(C(=O)c3ccccc3C1=O)C2c1ccc([N+](=O)[O-])cc1 (stereo unspecified)	0.0	-8.8	2.6	-4.7	-1.6	2.7	/
Nc1nnc2c(n1)CCCC2	1.2	8.8	8.0	66.8*	0.6	6.0	10.1
COc1ccc(OC)c(CNS(=O)(=O)c2cn(C)cn2)c1	-1.7	0.9	-0.4	-0.1	-3.9	-2.5	/
Nc1c(C(=O)OCC2CCCO2)c2nc3ccccc3nc2n1C1CCCCC1 (stereo unspecified)	-1.5	-14.3	2.1	67.3*	-0.4	-3.7	12.9
Cn1c2ccccc2c2cc(/C=N/NC(=O)c3ccccc3F)ccc21	-9.4	-10.2	4.8	-13.3	-1.1	-12.4	/
O=C(CCl)Nc1cccc(S(=O)(=O)NC2=NCCC2)c1	-0.2	-1.6	-6.6	98.5*	2.1	-0.1	98.7*
Cc1ccc2nc(N3CCN(CCO)CC3)nc(-c3ccccc3)c2c1	0.4	1.2	3.1	42.9*	-0.4	2.1	24.7
Cc1ccccc1NNC(=O)C(=O)NNc1ccccc1C	-0.7	3.1	-1.0	6.0	9.4	0.7	/
Cc1ccc2oc(=O)c(/C=C(\O)c3cccs3)nc2c1	0.3	0.9	3.9	39.6*	0.8	-0.5	7.0
COc1cc2cccc(OC)c(=O)c2c(O)c1OC	-2.2	3.4	-0.7	-0.2	-3.8	-4.8	/
CCOC(=O)CN(C(=O)COC(=O)C1=NNC(=O)CC1)c1ccc(F)cc1	/	-6.1	/	/	/	/	/
Cn1c(C(=O)O)c(CC(=O)N2CCC(Cc3ccccc3)CC2)c2ccccc21	-4.6	-3.1	-6.9	41.8*	-6.1	-10.6	8.5
COc1ccc(N(CCOc2ccccc2)S(=O)(=O)c2ccccc2)cc1	-0.8	-0.8	-0.6	/	/	1.4	/
